Where “and” joins values, the source holds several entries; their conditions need not be identical. Equal entries are not always repeated. Among all 410,000 compounds or so, about 18,000 (4.4%) were called active. Inconclusive results (about 7%) are left out. No stated cut-off is given here; in the data, active means activity change below about -60%; inconclusive means no clear call, values can overlap the other calls; inactive means above about -39%. For the sample, actives were picked, then their nearest neighbours and some compounds at random. Some structures have more than one record in an assay (separate samples or runs), and their calls can disagree.
assay: qHTS Assay for inhibitors of the human cytomegalovirus (HCMV); conditions: HFF cells, HCMV-luciferase reporter, 72 h; at 57.5 µM; stronger effect = lower value
Text: NCGC Assay Overview: Infection with human cytomegalovirus (HCMV) continues to pose significant threats for pregnant women and immunocompromised hosts. HCMV causes serious morbidity and mortality in transplant recipients, and congenital HCMV is the leading infectious cause of mental retardation and deafness in children. In the 1990s, the annual costs associated with the disease burden of congenital CMV were estimated at around $2 billion. A HCMV vaccine is not available yet and HCMV therapies result in intolerable side effects and emergence of drug resistant viruses. […] Towards this goal we have developed and characterized a luciferase HCMV reporter that was initially used in 96 well plates and then optimized to 1536-well plates for utilization in screening of the MLSMR collection, the NGCG diversity collection and the NCGC Pharmaceutical Collection of approved and investigational drugs.
NCGC Assay Protocol Summary:
This is a cell-based assay for HCMV inhibition in HFFs cells. The screening used 2 compound doses and the HCMV-luciferase at MOI of 1 PFU/cell. Cells were treated and infected with HCMV. At 72 h post infection cell lysates were collected and luciferase activity was determined using the Glomax-Multi + Detection System (Promega, Madison, WI). Data were normalized to the controls for basal activity (buffer only) and known HCMV inhibitors Salinmoycin.
1536-well assay protocol for the assay:
(1) Add 3 ul CMV/HFF cell culture. 1000 cells/well in DMEM nirmal media.
(2) Incubate 16 hr at 37C.
(3) Add 23 nl control compound, 10uM of Salinomycin.
(4) Add 23 nl compounds in DMSO solution.
(5) Add 3 ul CMV suspension. Final 1 puf/ul, Virus stock 2000pfu/ul
(6) Incubate 72 hrs at 37C.
(7) Add 4 ul OneGlo Luc Reagent.
(8) Incubate 5 min at room temperature.
On the % scale 0 is the no-effect control and ±100 the full control effect.

Structure (SMILES)	activity change, negative = inhibition
COc1ccccc1-c1cc(C(F)(F)F)nc(S(=O)(=O)CCCC(=O)Nc2cc(C)ccc2O)n1	7.44% (inactive)
C=CS(=O)c1sc(Cl)c(N2CCOCC2)c1[N+](=O)[O-] (stereo not drawn)	-29.1% (inactive)
CC(C)c1ccc(S(=O)(=O)Nc2ccc(O)c(Sc3nc4ccccc4s3)c2)cc1	-0.0854% (inactive)
CN(CC(=O)Nc1cccc(C(F)(F)F)c1)S(=O)(=O)c1cccs1	20.2% (inactive)
O=C(COc1ccccc1F)Nc1ccc(C(=O)OCc2cc(=O)n3nc(C4CC4)sc3n2)cc1	10.3% (inactive)
COC(=O)c1ccccc1NC(=O)c1cnn(-c2ccc(F)cc2)c1-n1cccc1	-4.4% (inactive)
O=S(=O)(Nc1ccc2nc(-c3ccco3)[nH]c2c1)c1ccccc1	16.8% (inactive)
Nc1[nH]c(C(=O)c2ccccc2)c(-c2ccc(Br)cc2)c1C(=O)NC1CC1	-20.4% (inactive)
CCCS(=O)(=O)c1ncc(Cl)c(C(=O)Nc2scc(-c3ccccc3)c2C(=O)OCC)n1	-98.8% (active)
CCC(=O)Nc1ccc(C)cc1-c1nc2ccccc2n(Cc2ccccc2)c1=O	13.6% (inactive)
Cn1cc(C(=O)c2ccc(Cl)cc2Cl)cc1C(=O)NN	-23.5% (inactive)
CCc1nn(CC(=O)N2CCN(c3ccc(Cl)cc3)CC2)c(=O)c2cc3occc3n12	-13.8% (inactive)
Cn1c(C(=O)N2CCC(C(=O)N3CCN(c4ccccc4)CC3)CC2)cc2sccc21	-22.9% (inactive)
CCCN(CCC)CCCNC(=O)CNC(=O)c1nn(-c2ccc(OC)cc2)c(=O)c2ccccc12	-0.192% (inactive)
CC(C)(C)c1cc[n+](-c2[nH]c(=O)sc2/C=N/N=C(\[O-])c2ccccc2)cc1	-35.8% (inactive)
S=C(NCC1CCCO1)N1CCN(c2ccc(Cl)c(Cl)c2)CC1 (stereo not drawn)	-86.4% (active)
CC1=CC(C)(C)Nc2ccc(OC(=O)CN3C(=O)C4CCCCC4C3=O)cc21 (stereo not drawn)	-63% (active)
CCOC(=O)c1cc2cc(OC)ccc2n1C1CCN(C)CC1	-32.2% (inactive)
Cc1ccc(NC(=O)CS(=O)CC(=O)N(c2ccccc2)C(C)C(=O)NC2CCCC2)cc1 (stereo not drawn)	4.37% (inactive)
COC(=O)c1cc(NC(=O)c2nn(C)c(=O)c3ccccc23)cc(C(=O)OC)c1	-10.5% (inactive)
Cc1cccc(NC(=O)Cn2nc(-c3ccc(Cl)cc3)c3ccccc3c2=O)c1	-6.04% (inactive)

Structure (SMILES)	activity change, negative = inhibition
CCCC(=O)N1CCN(c2nc3c(OC)ccc(C)c3s2)CC1	0.538% (inactive)
O=C(c1ccco1)N1CCN(C(=O)C2c3ccccc3Oc3ccccc32)CC1	-21.7% (inactive)
COc1ccc(-c2nc(CN3CCC(C(=O)NCc4ccccc4)CC3)c(C)o2)cc1OC	1.58% (inactive)
CCOC(=O)c1c(S(=O)(=O)NCC(=O)Nc2ccc(Cl)c(C(F)(F)F)c2)c(C)n(C)c1C	-27.1% (inactive)
O=C(NCc1ccccc1)C1=C[C@H](C2CC2)C[C@H](OCc2ccc(CO)cc2)O1	7.43% (inactive)
CCNC(=O)C1CCCN(C(=O)c2ccc(OC)cc2OC)CC1 (stereo not drawn)	-11.4% (inactive)
O=c1[nH]c2ccccc2n1C1CCN(C(c2ccnc3ccccc23)c2nnnn2Cc2ccccc2)CC1 (stereo not drawn)	-61.4% (active)
O=C1COCc2cc(-c3cccc(F)c3)ccc2N1CCN1CCOCC1	-29.7% (inactive)
CC(=O)Nc1cccc(NC(=O)CSc2cn(CC(=O)N3CCCC3)c3ccccc23)c1	-3.21% (inactive)
Fc1ccc(Nc2nnns2)cc1	21.3% (inactive)
Cc1cc(C(=O)CSc2nc(N)cc(=O)[nH]2)c(C)n1-c1cccc(F)c1	-80.8% (active)
O=C1CCC[C@H]2[C@@H](Cc3ccccc3)[C@@H](NS(=O)(=O)c3ccc([N+](=O)[O-])cc3[N+](=O)[O-])CC[C@]23CCCN13	-34.8% (inactive)
COc1ccc(-c2noc(CCCC(=O)NC3CCCC3)n2)cc1OC	-17% (inactive)
CCOc1ccc(Nc2nc3c(S(=O)(=O)c4cccc(Cl)c4)nnn3c3ccsc23)cc1	16.8% (inactive)
CCc1ccc(S(=O)(=O)n2ccnc2)cc1	-4.04% (inactive)
COc1ccc(CNC(=O)c2cc3cccc(OC)c3oc2=O)cc1	-88.7% (active)
COc1ccccc1CNC(=O)CCn1c(=O)c2ccccc2n(CC(=O)Nc2cccc(Cl)c2)c1=O	-39.6% (inactive)
CCc1ccccc1NC(=O)c1ccc(F)c(S(=O)(=O)NC2CCCCCC2)c1	27% (inactive)
Cc1cccn2c(=O)c(/C=C(\C#N)C(N)=O)c(N3CCCCCC3)nc12	-70.1% (active)
COc1ccc(C(C)=O)cc1COc1ccc(Cl)c(C)c1	-1.3% (inactive)
Cc1ccc(Cl)cc1N1CCN(C(=O)c2cn(C)c3ccc(S(=O)(=O)N(C)C4CCCCC4)cc3c2=O)CC1	19.9% (inactive)

Structure (SMILES)	activity change, negative = inhibition
Cc1[nH]n(-c2cccc(Cl)c2)c(=O)c1-c1ccc(Cl)cc1	-66.9% (active)
CCOC(=O)N1CCN(C(c2ccnc3ccccc23)c2nnnn2-c2c(C)cccc2C)CC1 (stereo not drawn)	-0.353% (inactive)
Cc1ccc(Cl)cc1NC(=O)C1CCCN(c2cnccn2)C1 (stereo not drawn)	-33.4% (inactive) and -71.5% (active)
Cc1ccc(S(=O)(=O)N2CCc3cc(C(=O)Nc4ccc(Cl)cc4C)ccc32)cc1	0.154% (inactive)
CSc1ccc(CCNC(=O)C2CCN(c3nnc(-n4cccc4)s3)CC2)cc1	-19.1% (inactive)
Cc1oc2c(F)c(F)c(F)c(F)c2c1S(=O)(=O)Nc1cccc(C(F)(F)F)c1	-97.8% (active)
NC(=O)C(Cc1ccccc1)NC(=O)C12CC3CC(CC(C3)C1)C2 (stereo not drawn)	50.8% (inactive)
C/C(CC(=O)NC(C)(C)C)=N\NC(=O)c1ccco1	16.9% (inactive)
Cc1ccc(CNC(=O)C2CCCN2C(=O)NCc2ccccc2)cc1 (stereo not drawn)	1.11% (inactive)
O=C(Nc1ccc(Cl)cc1)c1csc(C(O)c2cccc(C(F)(F)F)c2)n1 (stereo not drawn)	-20.2% (inactive)
CC(C)(C)NC(=O)/C(=C/c1cccnc1)NC(=O)c1ccco1	-61.3% (active)
C[C@@H]1CN([C@@H](C)CO)C(=O)CCCn2nncc2CO[C@H]1CN(C)C(=O)Nc1ccc(C(F)(F)F)cc1	8.54% (inactive)
COc1cc(-c2cc3n(C)c(C)c(CCC(=O)Nc4ccc(F)cc4)c(=O)n3n2)cc(OC)c1OC	-22.9% (inactive)
CCOc1ccc2c(c1)C(c1ccc(C)cc1)=NNC(c1ccc(C)cc1)=N2	9.03% (inactive)
O=C(CCn1nnc2ccccc21)OCC(=O)c1ccc([N+](=O)[O-])cc1	2.27% (inactive)
COc1ccc(N2CCN(Cc3nc4c(c(=O)[nH]c(=O)n4C)n3Cc3ccc(Cl)cc3)CC2)cc1	-12.8% (inactive)
Cc1ccc(Cl)cc1NC(=O)NC1COc2ccccc2C1 (stereo not drawn)	-3.29% (inactive)
COc1cc(NC(=O)c2cncc(-c3ccc(C#N)cc3)c2)cc(C(=O)Nc2cccc(C(F)(F)F)c2)c1	-78.9% (active) and -65.8% (active)
O=[N+]([O-])c1ccc(N/N=C2/CCCCC2c2ccccn2)c([N+](=O)[O-])c1 (stereo not drawn)	4.73% (inactive)
C[C@H]1CN([C@@H](C)CO)C(=O)Cc2cc(NS(C)(=O)=O)ccc2O[C@@H]1CN(C)CC1CC1	-70.1% (active)
O=C(c1cccc(Cl)c1)N1CCN(CCc2ccncc2)CC1	14.9% (inactive)

Structure (SMILES)	activity change, negative = inhibition
Cc1ccsc1C(=O)OCC(=O)c1cc(C)n(CC2CCCO2)c1C (stereo not drawn)	-75.9% (active)
CC1CCCN(S(=O)(=O)c2ccc(C(=O)Nc3nnc(-c4ccncc4)o3)cc2)C1 (stereo not drawn)	-96.5% (active)
CCOc1cc(-c2noc(CCC(=O)N3CCOCC3)n2)ccc1OC	2.89% (inactive)
CC(Oc1ccc(Cl)cc1)C(=O)Nc1ncccn1 (stereo not drawn)	-1.17% (inactive)
COc1ccc(OC)c(-c2nc(C(N)=O)c3c(n2)n(-c2ccc4c(c2)OCO4)c(=O)n3C)c1	3.83% (inactive)
CCOc1ccc(OCC)c(NC(=O)c2cc(C)nc3c2c(C)nn3-c2cccc(Cl)c2C)c1	5.03% (inactive)
Cc1ccc(/C=C(\C#N)C(=O)Nc2cc(C)ccc2C)cc1	-15.9% (inactive)
O=c1c2ccccc2c(-c2ccccc2)nn1-c1ccccn1	-24.2% (inactive)
O=C(CCS(=O)(=O)c1cc(Br)cc2c1N(C(=O)C1CC1)CC2)Nc1ccc(C(F)(F)F)cc1	1.29% (inactive)
Cn1cncc1-c1cc2cnc(Nc3ccc(OC(F)(F)F)cc3)cc2[nH]1	-21.4% (inactive)
CC(=O)c1ccccc1NC(=O)COC(=O)C1COc2ccccc2O1 (stereo not drawn)	-15% (inactive)
CO/N=C/CC(=O)c1ccc(OC)cc1	-35.1% (inactive)
CSc1nc2ccc(C)cc2c(=O)n1-c1cccnc1	-87.3% (active)
COc1ccc(S(=O)(=O)N2CCN(c3ccc(F)cc3)CC2)cc1-c1noc(C)n1	-18.6% (inactive)
COc1ccc(F)cc1C(=O)COC(=O)c1n[nH]c(=O)c2ccccc12	49.5% (inactive)
CSc1ccccc1NC(=O)CCS(=O)(=O)c1nc(-c2cccs2)cc(C(F)(F)F)n1	3.11% (inactive)
COc1ccc(Cn2c(=O)n(-c3ccccc3C)c(=O)c3c4c(sc32)CN(C(C)=O)CC4)cc1	3.89% (inactive)
COC(=O)c1sc2ncccc2c1-n1c(C)ccc1C	-10.3% (inactive)
CCOc1ccc(CNC(=O)C2CCN(c3nnc(-n4cccc4CNc4ccc(C)cc4)s3)CC2)cc1OC	-18.2% (inactive)
COCCCNC(=O)/C(C#N)=C/c1c(N2CCCCCC2)nc2ccccn2c1=O	-37.9% (inactive)

From PubChem BioAssay AID1259415 (National Center for Advancing Translational Sciences (NCATS), 2018)
